Laboratory results taken from the supplement of paper PMC8726507.

What follows are compounds tested on Plasmodium falciparum NF54-HGL (transmission to Anopheles stephensi) (assay: percentage of barcode signal found in uninfected mosquitoes (transmission-blocking activity); higher = stronger blocking of transmission to mosquito, active = 80 or more). Details: 10 µM; gametocyte preincubation time 24 h; readout time post-feed 8 days.
Method: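 The mixture was fed to Anopheles stephensi in 96-well plates as blood meals tagged with DNA-barcoded Asaia bacteria. Eight days later, mosquitoes were classed infected or uninfected by luminescence (mean + 5 SD of unfed controls). Barcodes were quantified by Luminex MagPlex-TAG in the pooled uninfected and infected Asaia cultures, background-corrected, and the score is % of barcode signal in uninfected mosquitoes = 100*Iu/(Iu+Ii).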

SMILES	percentage of barcode signal found in uninfected mosquitoes
O=C(Nc1ccc2c(c1)B(O)OC2)c1ccccc1C(F)(F)F	84.1% (active)
O=S(=O)(c1ccc(Cl)cc1)N1CCN(C(=S)NCc2ccco2)CC1	29.2% (inactive)
CC(C)C(C(=O)Nc1ccc(S(=O)(=O)N(C)C)cc1)c1ccc(Cl)cc1 (stereo not given)	49.7% (inactive)
CCOc1ccccc1C(=O)Nc1cccc(-c2nc3ncccn3c2C)c1	78.8% (inactive)
COC(=O)Nc1nc2cc(C(=O)c3ccccc3)ccc2[nH]1	42.3% (inactive)
Cc1[nH]c2ccccc2c1C(c1cccs1)N1CCN(C)CC1 (stereo not given)	43.7% (inactive)
Cc1ccc2nc(Cl)c(CNCc3cccs3)cc2c1	7.16% (inactive)
Brc1cncc(-c2cc(NCCCn3ccnc3)nc(-c3ccccc3)n2)c1	-0.102% (inactive)
CCCCc1ccc(NC(=O)Nc2ccc(O[C@H]3CCCC[C@@H]3N(C)c3ccccc3)c(F)c2)cc1	28.1% (inactive)
O=C(C1CCN(c2nnnn2-c2ccccc2)CC1)N1CCc2ccccc2C1	46.7% (inactive)
O=C(NCc1ccco1)N1CCN(Cc2ccc(Cl)s2)CC1	0.794% (inactive)
COc1cccc2c(C)nc(N=C(N)N)nc12	24.9% (inactive)
O=C(Nc1cccnc1)c1c(O)c2cccc3c2n(c1=O)CC3	20.2% (inactive)
N#Cc1nc(-c2ccccc2)oc1S(=O)(=O)c1ccc(Cl)cc1	72.7% (inactive)
COc1cncc(-c2cncc(N3CCN(c4ccncc4)CC3)n2)c1	63.9% (inactive)
CNc1nnc(Sc2cnn(-c3ccccc3)c(=O)c2Cl)s1	76.3% (inactive)
Cc1cc(C(=O)Nc2ccc(-c3ccccc3)cc2)no1	64% (inactive)
COC(=O)C1=C(C)NC(C)=C(C(=O)OC(C)C)C1c1cccc2nonc12 (stereo not given)	57.4% (inactive)
O=C(c1ccco1)N(CCCn1ccnc1)c1nc2c(Cl)cccc2s1	17.2% (inactive)

Same assay, conditions: 20 µM; gametocyte preincubation time 24 h; readout time post-feed 8 days

SMILES	percentage of barcode signal found in uninfected mosquitoes
O=C(c1ccc(F)cc1)N(CCNc1ccccc1)c1ccccc1	7.39% (inactive)
COc1ccc(-c2nn(C(C)C)c3ncnc(N)c23)cc1OC	95.5% (active)
Cc1ccc(S(=O)(=O)Nc2ccc(CN3CCN(C(=O)c4cccc(C#N)c4)CC3)cc2)cc1	0.0235% (inactive)
Clc1ccc(-n2cc(COc3ccnc4ccccc34)nn2)cc1	34.4% (inactive)
Cc1cc(NCC(C)C)c2n[nH]c(-c3ccccc3)c2n1	43% (inactive)
CCc1ccc([C@@H]2C[C@H](C(F)(F)F)n3ncc(C(=O)NCc4ccc(OC)cc4)c3N2)cc1	8.67% (inactive)
NCCN(C(=O)c1ccc(Cl)cc1Cl)c1ccc(OCc2ccc(Cl)cc2)cc1	65.8% (inactive)
Nc1ncc(Br)cc1-c1nc2cc(Cl)cnc2[nH]1	21.4% (inactive)
O=C(Nc1cnc2ccccc2c1)c1cccc(-n2cnnn2)c1	21.3% (inactive)
C[C@H](C(N)=O)N1CCCC[C@@H]1c1ccc(OCc2cccc(F)c2)cc1	17.3% (inactive)
Cc1cccc(-c2nc(Nc3ccncn3)c3sccc3n2)n1	91.4% (active)
CC1=Nc2ccc(Cl)cc2C(c2ccccc2)N1CCNC(=O)CN(C)C (stereo not given)	71.2% (inactive)
COc1cc(C(F)(F)F)nc2ccc(C)c(N)c12	-0.0386% (inactive)
CCC(Sc1nc2ccccc2o1)C(=O)Nc1nnc(C)s1 (stereo not given)	-0.757% (inactive)
CCc1ccc(S(=O)(=O)Nc2cc(CN3CCN(CCC(C)C)CC3)ccc2C)cc1	22.9% (inactive)
CCOC(=O)c1c(NC(=O)c2c(F)c(F)c(F)c(F)c2F)sc(C(N)=O)c1C	60.8% (inactive)
CNC(=O)C1Cc2c([nH]c3cc(Cl)ccc23)C2(CCN(CCc3ccccc3)CC2)N1 (stereo not given)	87.5% (active)
Cc1nn(C)cc1C(C)Nc1nncc(-c2ccc(C(F)(F)F)cc2)n1 (stereo not given)	89.3% (active)
CC(C)(C)c1ccc(N[C@@H]2CCCC[C@H]2NC(=O)c2ccco2)cc1	31.3% (inactive)
Clc1ccc(CN2CCN(C3=NCCN3)CC2)cc1Cl	4.45% (inactive)
CCCCCCCCCCCCCCCCOP(=O)([O-])OCC[N+](C)(C)C	-0.352% (inactive)
